Unmarked numbers belong to inactive results. No rule for the calls is given here.
experiment: blockers of DNA damage checkpoint Chk1 activation – imaging, HeLa, hydroxyurea, phospho-Chk1 nuclear intensity, primary screen (AID 1187); conditions: hydroxyurea-induced phospho-Chk1 immunofluorescence imaging, higher = more signal; also: test concentration not given here

Structure (SMILES) | z-score
C=CCNC(=O)[C@H]1[C@@H]2C(=O)O[C@@H](c3ccccc3)[C@@H](c3ccccc3)N2[C@@H](c2ccccc2OCCO)[C@]12C(=O)N(C(=O)OCCOC)c1ccc(C#CCNC(N)=O)cc12 | -0.261
O=C1c2ccccc2[C@](Cc2ccccc2I)(C(=O)NCC(F)(F)F)[C@H](c2ccc(CO)cc2)N1Cc1ccccc1C(F)(F)F | 0.14
Cc1ccc(N2C(=O)c3ccccc3[C@@H](C(=O)NCC(F)(F)F)[C@@H]2c2ccc(CO)cc2)nc1 | 0.171
[N-]=[N+]=NCc1ccccc1C[C@@]1(C(=O)N2CCOCC2)N=C(c2ccc(OCCCO)cc2)O[C@@H]1c1ccccc1N=[N+]=[N-] | 0.0427
C=C(CCCC)/C(=C/C[C@@H](OC(=O)c1ccncc1)c1cccc(OCCO)c1)c1cc(C(=O)OC)ccc1OC | 0.74
C=C(CCCC)C(=O)CC[C@@H](OC(C)=O)c1ccccc1OCCO | -0.223
CCOC(=O)C1=CC[C@@H](c2ccc(-c3ccc(OCc4ccccc4)cc3)c(OC)c2)N(S(=O)(=O)c2ccc(C)cc2)[C@H]1c1ccccc1 | -0.995
CC(C)[C@H]1NC(=O)[C@@]23C(=O)N[C@@H](Cc4ccccc4)C2[C@H](C)[C@@]2(C)O[C@H]2C3/C=C/C/C=C\CNC(=O)[C@H](C)NC1=O (stereo partly specified) | 0.42
CC(=O)NCCCC[C@@H]1NC(=O)[C@H]2C[C@@H](C(=O)NCCCCCCN(C)C)[C@@H](c3cccc(OCCO)c3)N2C1=O | 0.733
C/C(=N\O)C(=O)NCCCCCNC(=O)OCc1ccccc1 | -0.394
COCCOC(=O)N1C(=O)[C@@]2(c3cc(C#CC4=CCCCC4)ccc31)[C@H](C(=O)NC[C@H](O)c1ccccc1)[C@H]1C(=O)O[C@H](c3ccccc3)[C@H](c3ccccc3)N1[C@@H]2c1ccc(OCCO)cc1 | 0.231
COCCOC(=O)N1C(=O)[C@@]2(c3cc(C#CC4(O)CCCCCC4)ccc31)[C@H](C(=O)N1CCCCCCC1)[C@H]1C(=O)O[C@H](c3ccccc3)[C@H](c3ccccc3)N1[C@@H]2c1ccc(O)cc1 | 0.085
C=C(COC)/C(=C/C[C@@H](OC(C)=O)c1cccc(OCCO)c1)c1cc(C(=O)OC)ccc1OC | -0.95
C=CCC(OC(C)=O)[C@@H]1[C@@H](N(Cc2ccc(-c3cccc(C(F)(F)F)c3)o2)C(=O)Cc2ccc(F)cc2)c2cc(OCCCO)ccc2N1C(=O)c1ccc(-c2ccccc2)cc1 (stereo partly specified) | -0.385
CC(C)[Si]1(C(C)C)O[C@@H](c2ccccc2)c2cc(C3CC3)nc(-c3ccc(Oc4ccccc4)cc3)c21 | 0.661
Cc1ccc([C@@H]2CC=C(C(=O)O)[C@H](c3ccccc3)N2S(=O)(=O)c2ccc(C)cc2)cc1 | -0.824
CCOC(=O)C[C@H]1[C@H](OC(=O)c2ccccc2-c2ccccc2)[C@@H](NC(=O)C2CCCCC2)c2cc(OCCCO)ccc2N1C(=O)c1ccccc1 | -0.0975
Cc1ccc(S[C@]2(C(=O)NCCCN(C)C)CC(=O)N(Cc3ccccc3)[C@@H]2c2ccc(CO)cc2I)cc1 | 0.637

Structure (SMILES) | z-score
CCCC=C(CCC)[C@@H](NC(=O)c1ccc(C(F)(F)F)cc1)c1ccccc1 | 0.29
NC(=O)NCC#Cc1ccc2c(c1)[C@]1(C(=O)N2)[C@H](c2ccccc2OCCO)N2[C@H](c3ccccc3)[C@H](c3ccccc3)OC(=O)[C@H]2[C@@H]1C(=O)N1CCN(c2ncccn2)CC1 | 1.5
C=C(CCCC)/C(=C/C[C@H](OC(=O)c1ccncc1)c1cccc(OCCO)c1)c1cc(C(=O)OC)ccc1OC | -0.355
CN1CCC(CCCO)=CC1C1CC1 (stereo unspecified) | -0.684
COc1ccc([Si](C)(C)[C@H]2[C@H](CC(=O)N(CCO)Cc3ccccc3)O[C@@]3(C(=O)N(C)c4ccccc43)[C@@H]2C)cc1 | -0.251
CN1C2C=C(c3ccc(CO)cc3)C(C3C(=O)N(C(N)=O)C(=O)C32)C1c1cccs1 (stereo unspecified) | -1.11
O=C/C=C/c1ccccc1Cl | 0.0674
COCCOC(=O)N1C(=O)[C@@]2(c3cc(C#CCCO)ccc31)[C@H](C(=O)N1CCCCCCC1)[C@H]1C(=O)O[C@H](c3ccccc3)[C@H](c3ccccc3)N1[C@@H]2c1ccc(O)cc1 | -0.457
C=C(/C(=C/C[C@@H](OC(=O)c1ccncc1)c1ccc(CO)o1)c1cnc2ccccc2c1)C(C)C | -0.232
COc1ccc(C(O)C2C=CC3C(=O)N(C)C(=O)C3N2N2CCCCC2)cc1OCc1ccccc1 (stereo unspecified) | -0.0779
COC(=O)[C@@]1(Cc2ccc(OC)cc2)[C@H]2c3cc(C(=O)N(C)C)n(CCc4ccc(OC)c(Br)c4)c3C[C@H]2CN1C(=O)c1ccccc1 | 0.463
CCCCCCc1nc(C2CC2)c(C)c2c1[Si](C(C)C)(C(C)C)OC2 | -0.23
C[C@H]1C2[C@H](Cc3ccccc3)NC(=O)[C@]23C(=O)N[C@H](Cc2ccccc2)C(=O)N[C@@H](Cc2ccccc2)C(=O)NC/C=C\C/C=C/C3[C@@H]2O[C@]12C (stereo partly specified) | 0.375
O=C1OCCC=C[C@H]2OC34C=CCN(Cc5ccccc5)C(=O)[C@H]3N(CCO)C(=O)[C@@H]4C12 (stereo partly specified) | -0.732
C=CCN1C(=O)[C@@]2(Cc3ccccc3)N=C(c3ccc(OCCCO)cc3)O[C@H]2c2ccccc21 | -0.138
COCCOC(=O)N1C(=O)[C@@]2(c3cc(C#CCNC(N)=O)ccc31)[C@H](c1ccccc1OCCO)N1[C@H](c3ccccc3)[C@H](c3ccccc3)OC(=O)[C@H]1[C@@H]2C(=O)NC[C@H](O)c1ccccc1 | -0.158
CC(=O)NCCCC[C@@H]1NC(=O)[C@H]2C[C@@H](C(=O)NCCCCCCN(C)C)[C@@H](c3ccc(O)cc3)N2C1=O | 0.0377
CN1C(=O)C2C=CC(C(O)c3ccc(N(C)C)cc3)N(Nc3ccc([N+](=O)[O-])cc3[N+](=O)[O-])C2C1=O (stereo unspecified) | -0.169

From PubChem BioAssay
